In PubChem BioAssay AID1159580 (chemical genetic matrix, 2015):
Several values for one entry are separate records, joined by “and”; a condition that tells them apart may be missing. Equal entries are not always repeated. Among all 5,500 compounds or so, about 2,000 (36%) were called active. Not shown: some 18% with an inconclusive outcome. Cut-off read from the data, not from the text of the source: active = normalized growth mostly below about 0.91 (no sharp cut-off); inconclusive = no clear call, values can overlap the other calls; inactive = mostly above about 0.92. The list shows a part of the results.

Assay: chemical genetic growth profiling, strain panel (AID 1159580);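 note: tested at 20 µM; growth read once vehicle control cultures reached saturation at 30 °C; 1 = growth at the plate median or of vehicle wells; lower values mean less growth of the strain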
Settings: S. cerevisiae deletion strains, growth OD

Measured: normalized growth

COc1ccc(C(=O)N2CCCC2=O)cc1
inactive: locus YAL013W, strain DEP1, active compounds read low 0.971 | locus YAL021C, strain ccr4, active compounds read low 0.981 | locus YAL026C, strain drs2, active compounds read low 0.976 | locus YAL030W, strain snc1, active compounds read low 0.956 | locus YAL040C, strain CLN3, active compounds read low 1.01 | locus YBL061C, strain skt5, active compounds read low 0.962 | locus YBR009C, strain hhf1, active compounds read low 0.969 | locus YBR021W, strain FUR4, active compounds read low 1.05 | locus YBR023C, strain chs3, active compounds read low 0.967 | locus YBR171W, strain sec66, active compounds read low 0.96 | locus YBR229C, strain ROT2, active compounds read low 0.953 | locus YBR231C, strain swc5, active compounds read low 0.967 | locus YBR279W, strain paf1, active compounds read low 0.987 | locus YCL011C, strain gbp2, active compounds read low 0.946 | locus YCL016C, strain dcc1, active compounds read low 0.976 | locus YCL029C, strain bik1, active compounds read low 0.983 | locus YCL061C, strain MRC1, active compounds read low 0.974 | locus YCL069W, strain vba3, active compounds read low 0.985 | locus YCR088W, strain abp1, active compounds read low 0.981 | locus YDL005C, strain med2, active compounds read low 0.974 | locus YDL035C, strain GPR1, active compounds read low 0.984 | locus YDL040C, strain nat1, active compounds read low 0.984 | locus YDL074C, strain BRE1, active compounds read low 0.961 | locus YDL101C, strain DUN1, active compounds read low 0.952 | locus YDL134C, strain PPH21, active compounds read low 0.993 | locus YDL185W, strain tfp1, active compounds read low 0.964 | locus YDL192W, strain arf1, active compounds read low 0.983 | locus YDR001C, strain nth1, active compounds read low 0.97 | locus YDR069C, strain doa4, active compounds read low 0.968 | locus YDR101C, strain arx1, active compounds read low 0.989 | locus YDR137W, strain rgp1, active compounds read low 0.967 | locus YDR150W, strain NUM1, active compounds read low 0.968 | locus YDR159W, strain sac3, active compounds read low 0.968 | locus YDR162C, strain NBP2, active compounds read low 0.968 | locus YDR195W, strain ref2 1 | locus YDR297W, strain sur2, active compounds read low 0.967 | locus YDR318W, strain mcm21, active compounds read low 0.996 | locus YDR334W, strain swr1, active compounds read low 0.939 | locus YDR335W, strain msn5, active compounds read low 0.975 | locus YDR388W, active compounds read low 0.999 | locus YDR392W, strain spt3, active compounds read low 0.929 | locus YDR502C, strain sam2, active compounds read low 0.995 | locus YEL003W, strain gim4, active compounds read low 0.981 | locus YEL037C, strain rad23, active compounds read low 0.979 | locus YEL061C, strain CIN8 (second series), active compounds read low 0.971 | locus YEL061C, strain CIN8, active compounds read low 0.983 | locus YER002W, strain NOP16, active compounds read low 1 | locus YER015W, strain faa2, active compounds read low 0.979 | locus YER016W, strain bim1, active compounds read low 0.984 | locus YER110C, active compounds read low 0.985 | locus YER111C, strain swi4, active compounds read low 0.978 | locus YER155C, strain BEM2 (second series), active compounds read low 0.974 | locus YER155C, strain BEM2, active compounds read low 0.995 | locus YER167W, strain BCK2, active compounds read low 0.983 | locus YFR010W, strain ubp6, active compounds read low 0.962 | locus YGL078C, strain dbp3, active compounds read low 0.985 | locus YGL086W, strain mad1, active compounds read low 0.987 | locus YGL167C, strain pmr1, active compounds read low 0.96 | locus YGL173C, strain kem1, active compounds read low 0.961 | locus YGL227W, strain vid30, active compounds read low 0.971 | locus YGL240W, strain doc1, active compounds read low 0.992 | locus YGL248W, strain PDE1, active compounds read low 0.977 | locus YGL253W, strain hxk2, active compounds read low 0.976 | locus YGR078C, strain PAC10, active compounds read low 0.973 and 1 | locus YGR135W, strain pre9, active compounds read low 0.981 | locus YGR229C, strain SMI1, active compounds read low 0.994 and 1.02 | locus YGR252W, strain gcn5, active compounds read low 1.05 | locus YHR013C, strain ard1, active compounds read low 0.962 | locus YHR027C, strain rpn1, active compounds read low 0.956 | locus YHR030C, strain SLT2, active compounds read low 0.992 | locus YHR079C, strain IRE1 (second series), active compounds read low 0.991 | locus YHR094C, strain hxt1, active compounds read low 0.991 | locus YHR129C, strain ARP1, active compounds read low 0.992 | locus YHR142W, strain chs7, active compounds read low 0.91 | locus YHR200W, strain rpn10, active compounds read low 0.989 | locus YIL066C, strain RNR3, active compounds read low 0.986 | locus YIL073C, strain SPO22, active compounds read low 1.01 | locus YIL125W, strain kgd1, active compounds read low 0.992 | locus YIR030C, strain dcg1, active compounds read low 0.981 | locus YJL092W, strain hpr5, active compounds read low 0.975 | locus YJL095W, strain BCK1 (second series), active compounds read low 0.973 | locus YJL095W, strain BCK1, active compounds read low 1 | locus YJL115W, strain asf1, active compounds read low 0.957 | locus YJL129C, strain trk1, active compounds read low 1.01 | locus YJL134W, strain LCB3, active compounds read low 0.977 | locus YJL154C, strain vps35, active compounds read low 0.975 | locus YJL164C, strain tpk1, active compounds read low 0.985 | locus YJL166W, strain qcr8, active compounds read low 0.945 | locus YJL168C, strain set2, active compounds read low 0.992 | locus YJL187C, strain SWE1 (second series), active compounds read low 0.98 | locus YJL187C, strain SWE1, active compounds read low 0.975 | locus YJR043C, strain POL32, active compounds read low 1
